HSP90 inh = inhibitors of HSP90 luciferase refolding in rabbit reticulocyte lysate; luciferase refolding luminescence, 3 h; inhibition, % at 5.6 µM; 290,000 tested, 0.91% active;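 active = inhibition above the screen-wide mean plus 3 SD, computed separately per campaign, cut at about 16% in these data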;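 note: inhibitors lower the luminescence because luciferase stays unfolded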
HSF1 inhib = HSF1 inhibition; NIH3T3-HGL HSE-luciferase, MG132-induced, luminescence 8 h; active compounds read low; activity change, negative = inhibition, % at 7.5 µM (by protocol); 300,000 tested, 0.77% active;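 active = more than half of replicate wells show activity change below -50%, luminescence cut by over half; inconclusive = some wells, but at most half, below -50%; inactive = no replicate well below -50%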;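 note: luciferase reports HSF-1 transcriptional activity via heat shock element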
ARNT TACC3 PPI = ARNT/TACC3 interaction disruption. AlphaScreen His-ARNT PAS-B/GST-TACC3 binding, luminescence; TACC3 fragment carries E629A point mutation. inhibition, % at 9.99 µM. 390,000 tested, 0.66% active. AID 623870;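 active = mean inhibition of replicates at least 50% and at least half of replicates each reaching 50%; inconclusive = half or more replicates reach 50% but mean below 50%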
HIF act = HIF pathway transcriptional activation. 300,000 tested, 0.32% active. AID 1910. activation, % at 7.5 µM (by protocol). U2OS HRE-luciferase reporter, luminescence; normalized: DMSO 0%, desferrioxamine 100%;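 active = mean activation of at least 10% of the iron chelator positive control signal, with at least half of replicates also reaching 10%; inconclusive = mean and replicate majority disagree about reaching 10%; inactive = mean and most replicates under 10%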
HSF1 activator = increases HSF-1 driven luciferase reporter signal; activation, % at 9 µM; NIH3T3-HGL HSF-1 luciferase reporter, MG132, 8 h; 100% = twice DMSO control signal; 300,000 tested, 1.7% active;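 active = mean replicate activation of at least 50% with a set share of replicates each reaching 50%; inconclusive = only one of those two conditions met; inactive = mean below 50% and too few replicates reaching it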
Of the large screens only hits and unclear results are named; the others gave an inactive call. This is a sample that favours compounds with a hit; in the whole collection about 3.1% have one here.

CC(C)Cc1ccc(C#N)c(SCC(N)=O)n1	HSF1 inhib -58.5 (no result: HIF act)
N/C(=N\OC(=O)C(c1ccccc1)c1ccccc1)c1ccccn1	HSF1 activator 73
CCCC(=O)Nc1ccc2c(c1)OC[C@H](C)N(C(=O)CC1CC1)C[C@@H](C)[C@H](OC)CN(C)C2=O	none (no result: HSP90 inh, HSF1 inhib, HIF act, HSF1 activator)
Cc1cc2cc(CN(CCN(C)C)C(=S)NCc3ccco3)c(=O)[nH]c2cc1C	none
CC1(C)Cc2c(sc3nc(-c4cccs4)n(N)c(=O)c23)CO1	none
Cc1n[nH]c(=S)n(NC(=O)/C=C/C(=O)Nn2c(=S)[nH]nc(C)c2=O)c1=O	ARNT TACC3 PPI 66
CCNC(=O)Nc1ccc2c(c1)C(=O)N(C)[C@H]1CC[C@H](CC(=O)NCc3ccccc3F)O[C@@H]1CO2	none (no result: HSP90 inh, HSF1 inhib, HIF act, HSF1 activator)
COc1cccc(C(=O)Nc2ccc3c(c2)C(=O)N(C)C[C@@H](OC)[C@@H](C)CN[C@H](C)CO3)c1	none (no result: HSP90 inh, HSF1 inhib, HIF act, HSF1 activator)
C/C=C/c1ccc([C@@H]2[C@@H](CO)N(C(=O)C3CC3)[C@H]2CN(C)C(=O)CC)cc1	none (no result: HSP90 inh, HSF1 inhib, HIF act, HSF1 activator)
Cc1ccccc1C(=O)Nc1cccc(C(=O)N/N=C/c2cc(Cl)cc([N+](=O)[O-])c2O)c1	ARNT TACC3 PPI 52
CC1CCCN(C(=O)c2ccc(-c3ccccc3Cl)o2)C1 (stereo not drawn)	HSF1 activator 58.2 (no result: HSP90 inh)
Oc1ccc(/C=N/Nc2cccc3cccnc23)c(O)c1	HSF1 activator 84.9
Cc1ccc(-c2cc3c(N=O)c4ccccc4c-3n[nH]2)cc1	HSP90 inh 58.4, HSF1 inhib inconclusive
c1ccc(-c2cccc(-c3ccccn3)n2)nc1	HIF act 212 (no result: ARNT TACC3 PPI)
O=S1(=O)NC(=NCC(c2ccco2)N2CCCCC2)c2ccccc21 (stereo not drawn)	HSF1 activator 85
CO[C@H]1CN(C)C(=O)c2cc(C#N)ccc2OCC[C@@H]2CC[C@@H](OC)[C@H](CN(C)C(=O)[C@H]1C)O2	none (no result: HSP90 inh, HSF1 inhib, HIF act, HSF1 activator)
Cc1noc(C)c1NC(=O)Nc1ccc2c(c1)CC(=O)N([C@H](C)CO)C[C@@H](C)[C@@H](CN(C)C(=O)Nc1ccccc1)O2	none (no result: HSP90 inh, HSF1 inhib, HIF act, HSF1 activator)
O=C(N/N=C/c1ccco1)C1(O)c2ccccc2-c2ccccc21	HSF1 activator 56 (no result: ARNT TACC3 PPI)
O=S(=O)(CCSc1nc2ccccc2s1)c1nc2ccccc2s1	HIF act 13, HSF1 activator 95
O=C(CN1CCCCC1)N1CCCc2ccccc21	HIF act 89.6
COCCN(CC(=O)NC1CCCCC1)C(=O)/C=C/C(=O)c1ccc(OC)cc1O	HSF1 inhib -83
CCn1cc(C(=O)NN)c(=O)c2cc(F)c(N3CCCCC3)cc21	none
CC(O)c1nc2ccccc2n1Cc1nnc(-c2ccc(Cl)cc2)o1 (stereo not drawn)	HSF1 inhib -55.7
O=C1C(N2CCOCC2)=C(n2nnc3ccccc32)C(=O)c2ccccc21	HSP90 inh 40.5, ARNT TACC3 PPI 45.5
Cn1c(CNc2ccc(Br)cc2)nc2ccccc21	HSF1 activator 115
CC(Sc1nnc2ccccn12)C(N)=O (stereo not drawn)	HSF1 activator 76
O=S1(=O)N=C(N(CCO)/N=C/c2ccncc2)c2ccccc21	ARNT TACC3 PPI 72
CC[C@@H](C)[C@H](NC(=O)Cc1c(C)c2cc3c(C)c(C)oc3c(C)c2oc1=O)C(=O)O	HSF1 inhib -70
COCCN(C(=O)COC(=O)/C=C/c1ccc(SC)cc1)c1c(N)n(Cc2ccccc2)c(=O)[nH]c1=O	none (no result: HSP90 inh, HSF1 inhib, HIF act, HSF1 activator)
Cc1ccc2c(c1)-c1nc3ccccc3cc1C2=NC1CCCCC1	none (no result: HSF1 inhib, HIF act, HSF1 activator)
CCOc1ccccc1NC(=O)Cn1c(=O)oc2cc(Cl)ccc21	none
O=C(Cc1ccccc1)NC(NC(=O)Cc1ccccc1)c1cccc([N+](=O)[O-])c1	none
O=C(C[C@@H]1C=C[C@@H](NC(=O)Cc2ccccn2)[C@@H](CO)O1)NCCc1ccncc1	none (no result: HSP90 inh, HSF1 inhib, HIF act, HSF1 activator)
C[C@H]1CN([C@@H](C)CO)C(=O)c2cc(NC(=O)Nc3cccc4ccccc34)ccc2O[C@H]1CN(C)Cc1ccc(C(=O)Nc2ccccc2N)cc1	none (no result: HSP90 inh, HSF1 inhib, HIF act, HSF1 activator)
Cc1ccc(/C=N/Nc2cccc3cccnc23)c(O)c1	HSF1 activator 68.3
CCOC(=O)NC(=O)/C(C#N)=N/Nc1c(F)cccc1F	HSF1 activator 64.2
CCC(C)N(C(=O)C(F)(F)F)C(C(=O)NC1CCCCC1)c1ccncc1 (stereo not drawn)	HSF1 inhib -52
C[C@H](CO)N1C[C@H](C)[C@H](CN(C)S(=O)(=O)c2cccs2)OCCCC[C@H](C)Oc2ccc(NS(=O)(=O)c3cn(C)cn3)cc2C1=O	none (no result: HSP90 inh, HSF1 inhib, HIF act, HSF1 activator)
CN(C)C1CCN(Cc2cc(COCc3ccccc3)c3cccnc3c2O)C1 (stereo not drawn)	ARNT TACC3 PPI 75.3 (no result: HSP90 inh, HSF1 inhib, HIF act, HSF1 activator)
C[C@H](CO)N1C[C@H](C)[C@H](CN(C)C(=O)Nc2ccc(F)cc2)Oc2ccc(NC(=O)C3CCCCC3)cc2CC1=O	none (no result: HSP90 inh, HSF1 inhib, HIF act, HSF1 activator)
O=c1[nH]c(-c2ccccn2)nc(C(F)(F)F)c1Br	ARNT TACC3 PPI 63 (no result: HSF1 inhib, HSF1 activator)
CC=Cc1ccc2n(c1=O)C[C@H]1[C@H](CO)[C@@H](C(=O)NCCC)[C@@H]2N1CC1CCCC1 (mixture of isomers)	none (no result: HSP90 inh, HSF1 inhib, HIF act, HSF1 activator)
C/C(=N\NC(=O)c1cccc2ccccc12)c1cccs1	none
COc1ccc(N=Cc2ccccc2O)cc1	none (no result: HSP90 inh, HSF1 inhib, HIF act, HSF1 activator)
C=C(CCC(=O)c1ccccc1)C(=O)c1ccccc1	HSF1 activator 103
COC(=O)c1nnn(CC(=O)NC(=O)Nc2ccc(F)cc2)c1C(=O)OC	HSF1 activator 55
Nn1c(SCc2ccccc2)nnc1-c1ccco1	HSF1 inhib -68
O=C(NC(=S)Nc1ccc2c(c1)OCCO2)c1cccc(Br)c1	none
Cc1cc2c(cc1C)/C(=N/NC(=O)c1ccccn1)CCC2	none (no result: ARNT TACC3 PPI)
O=C(CC(=O)c1ccccc1)Nc1ccc2c(c1)OCCO2	HSF1 activator 54
CCOc1cccc(-c2c(C(=O)N/N=C/c3ccc(C)o3)nnn2-c2nonc2N)c1	HSF1 inhib -68
O=C(CN1CCN(c2ccccc2)CC1)NCc1ccc(F)cc1	HSF1 inhib -56
CCCC[C@@H](CNC)NC[C@H](Cc1ccc(O)cc1)NCCc1ccc(OCC)cc1	HSF1 inhib -79.6
C[C@H]1CCCCO[C@@H](CN(C)C(=O)NC2CCCCC2)[C@@H](C)CN([C@@H](C)CO)C(=O)c2cc(NC(=O)c3ccccc3)ccc2O1	none (no result: HSP90 inh, HSF1 inhib, HIF act, HSF1 activator)
COc1ccc(CNC(=O)C[C@H]2C[C@H]3c4cc(NC(=O)CC5CC5)ccc4O[C@H]3[C@@H](CO)O2)cc1	none (no result: HSP90 inh, HSF1 inhib, HIF act, HSF1 activator)
C[C@H]1CN([C@@H](C)CO)C(=O)c2cc(NS(=O)(=O)c3ccc(F)cc3)ccc2O[C@@H]1CN(C)C(=O)Nc1ccc2c(c1)OCO2	none (no result: HSP90 inh, HSF1 inhib, HIF act, HSF1 activator)
CC(C)c1cc2c(c(O)c1O)[C@@]13CCCC(C)(C)C1CC2OC3=O (stereo partly drawn)	HSF1 activator 66
CCC(c1nnnn1CCc1ccccc1)N(Cc1ccco1)Cc1cc2c(C)ccc(C)c2[nH]c1=O (stereo not drawn)	HSF1 activator 128
CN1c2ccc(-c3cccc(C#N)c3)cc2[C@H]2[C@H](CCN2C(=O)C2CCC2)[C@H]1CO	none (no result: HSP90 inh, HSF1 inhib, HIF act, HSF1 activator)
